The panel holds about 79,000 compounds, 15% with a hit somewhere; the sample as a whole holds those more often. Active and inactive are the calls of the source. Cut-off read from the data, not from the text of the source: active = growth inhibition above about 70%; inactive = the rest.
Experiment: NCI Yeast Anticancer Drug Screen. Data for the rad50 strain (AID 155);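 note: 0% = growth of vehicle-only cultures of the same strain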
Conditions: S. cerevisiae rad50 strain growth inhibition; at 50.0 µM; active compounds read high
Outline: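 DNA repair mutant yeast, compound exposure, growth read-out; inhibition is taken relative to vehicle.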
For `O=C1CC[C@@H](NC(=O)Cc2ccccc2)C(=O)N1`, the growth inhibition was -6.65% (inactive). For `O=C(CCl)Nc1cc(C(F)(F)F)ccc1Cl`, the growth inhibition was -0.15% (inactive). In the case of `CCCCCCCCCCCCCCCCCCN(C)C`, the growth inhibition is reported as 54% (inactive). For `CCN(CC)c1ccc(NC(=O)CCl)cc1`, the growth inhibition was -3.95% (inactive). With `CCCCCCC1N(C(C#N)c2ccccc2)CCCN1C(C#N)c1ccccc1` (configuration not stated) the growth inhibition was 19.8% (inactive). For `COc1ccccc1/C=C(\C#N)C(=O)O`, the growth inhibition was 15.9% (inactive). In the case of `C=C1C(=O)OC2(CCCCC)CCCCC12` (configuration not stated), the growth inhibition is reported as 1.95% (inactive). For `CC(O)C1NC(=S)N(c2ccccc2)C1=O` (configuration not stated), the growth inhibition was 17.4% (inactive). For `O=[N+]([O-])c1ccc(Cl)c(C(F)(F)F)c1`, the growth inhibition was -0.8% (inactive). With `Oc1ccccc1C=Nc1ccc(Cl)cc1` the growth inhibition was -1.35% (inactive). With `O=C(O)[C@@H]1[C@@H]2C[C@@H]3[C@H](OC(=O)[C@@H]31)[C@@H]2O` the growth inhibition was -20.9% (inactive). In the case of `CN(C(=O)C12C3C4C5C3C1(C(=O)O)C5C42)C(C)(C)C` (configuration not stated), the growth inhibition is reported as 35.4% (inactive). In the case of `O=C(O)c1ccc(/C=N/NC(=S)Nc2cccc3cccnc23)cc1`, the growth inhibition is reported as 22.1% (inactive). With `COc1ccc2nc3cc([N+](=O)[O-])ccc3c(Nc3ccc(S(=O)(=O)N=C(N)N)cc3)c2c1` the growth inhibition was 59.8% (inactive). In the case of `COC(=O)C1C(c2ccccc2)C1(C#N)C#N` (configuration not stated), the growth inhibition is reported as -42.5% (inactive). With `COc1ccc(CN)cc1` the growth inhibition was -0.7% (inactive). For `CCOc1ncc(C(O)c2ccc(C)cc2)c(OCC)n1` (configuration not stated), the growth inhibition was -1.05% (inactive). For `O=C(CC(=O)CC(O)(C(F)(F)F)C(F)(F)F)CC(O)(C(F)(F)F)C(F)(F)F`, the growth inhibition was 73.1% (active). For `Nc1ccc(C(=O)Nc2nccs2)cc1`, the growth inhibition was 8.4% (inactive). With `Cc1cn(C2CC(C)N(CCO)O2)c(=O)[nH]c1=O` (configuration not stated) the growth inhibition was -8.1% (inactive). In the case of `NC(N)=N/N=C/c1c(Cl)nc2n1CCS2`, the growth inhibition is reported as -7.35% (inactive). In the case of `C[S+](C)CCOC(=O)C(=[N+]=[N-])c1ccc([N+](=O)[O-])cc1`, the growth inhibition is reported as 32.5% (inactive). For `O=[N+]([O-])c1ccc(/C=C(/c2ccc([N+](=O)[O-])o2)S(=O)(=O)c2ccccc2)o1`, the growth inhibition was 86% (active).

Experiment: NCI Yeast Anticancer Drug Screen. Data for the mec2-1 strain (AID 157)
Conditions: S. cerevisiae mec2-1 strain, at 50.0 µM, active compounds read high
Outline: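 Test agents were screened against the mec2-1 yeast strain, with defined DNA repair or cell cycle alteration. Growth was scored as inhibition against vehicle-only controls.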
For `COC(=O)CC(NC(=O)C(Cc1cncn1C(=O)OCc1ccccc1)NC(=O)OCc1ccccc1)C(=O)O` (configuration not stated), the growth inhibition was 3.25% (inactive). For `CS/C(=N/N=C(\C)c1ccccn1)[Se][Se]/C(=N/N=C(\C)c1ccccn1)SC`, the growth inhibition was -1% (inactive). With `Nc1cccc2c(=O)[nH][nH]c(=O)c12` the growth inhibition was -3.1% (inactive). In the case of `CC(C)c1ccc(NC(=S)NCCO)cc1`, the growth inhibition is reported as -4% (inactive). With `C/C(=N/NC(=O)CC#N)c1ccccc1` the growth inhibition was -0.5% (inactive). With `O=c1cc(-c2ccccc2Cl)[nH]c2cc3c(cc12)OCO3` the growth inhibition was -26.3% (inactive). With `NCCCn1[nH]c(=O)c2ncccc2c1=O` the growth inhibition was -28.8% (inactive). In the case of `Cc1cc(C)c(CN(C)C)c(CC(O)c2ccccc2)c1` (configuration not stated), the growth inhibition is reported as -5.95% (inactive). In the case of `CC(=O)Nc1ccc(/C=C2\SC(=S)N(/C=C3/C(=O)N(c4ccccc4)N=C3C)C2=O)cc1`, the growth inhibition is reported as -3% (inactive). For `CC(=O)OC[C@]1(O)CC[C@@]23CC1C[C@@H]2CCC1C(C)(C)CCC[C@@]13C` (some centres not stated), the growth inhibition was 41.6% (inactive). With `O=C1OC(c2ccc(Cl)cc2)=N/C1=C\c1c(Cl)cccc1Cl` the growth inhibition was -1.3% (inactive). With `CCOC(=O)CC1(C)c2nc(NC(C)=O)sc2Cc2sc(NC(C)=O)nc21` the growth inhibition was -8.9% (inactive). With `NC1=NOC(=O)C1c1ccccc1` (configuration not stated) the growth inhibition was -45.3% (inactive). For `CCc1cc(C(C)(C)C)cc(C(C)(C)C)c1O`, the growth inhibition was 18.4% (inactive). With `COc1ccc(/C=N/Nc2nc3ccccc3c(=O)n2-c2ccccc2)c(OCc2ccccc2)c1` the growth inhibition was 5.2% (inactive). For `C[n+]1c(-c2ccc(Cl)c(Cl)c2)c2cc(N)ccc2c2ccccc21`, the growth inhibition was -22.6% (inactive). In the case of `O=C1CC[C@@H](NC(=O)Cc2ccccc2)C(=O)N1`, the growth inhibition is reported as -19.3% (inactive). With `O=C(CCl)Nc1cc(C(F)(F)F)ccc1Cl` the growth inhibition was 1.75% (inactive). With `CCCCCCCCCCCCCCCCCCN(C)C` the growth inhibition was 23.1% (inactive). In the case of `CCN(CC)c1ccc(NC(=O)CCl)cc1`, the growth inhibition is reported as -12.5% (inactive). With `CCCCCCC1N(C(C#N)c2ccccc2)CCCN1C(C#N)c1ccccc1` (configuration not stated) the growth inhibition was 14.2% (inactive). For `COc1ccccc1/C=C(\C#N)C(=O)O`, the growth inhibition was -31.3% (inactive). For `C=C1C(=O)OC2(CCCCC)CCCCC12` (configuration not stated), the growth inhibition was 4.1% (inactive). In the case of `CC(O)C1NC(=S)N(c2ccccc2)C1=O` (configuration not stated), the growth inhibition is reported as 21% (inactive). With `O=[N+]([O-])c1ccc(Cl)c(C(F)(F)F)c1` the growth inhibition was 5.2% (inactive). With `Oc1ccccc1C=Nc1ccc(Cl)cc1` the growth inhibition was 3.6% (inactive). In the case of `O=C(O)[C@@H]1[C@@H]2C[C@@H]3[C@H](OC(=O)[C@@H]31)[C@@H]2O`, the growth inhibition is reported as -12.2% (inactive). In the case of `CN(C(=O)C12C3C4C5C3C1(C(=O)O)C5C42)C(C)(C)C` (configuration not stated), the growth inhibition is reported as 12.2% (inactive). In the case of `O=C(O)c1ccc(/C=N/NC(=S)Nc2cccc3cccnc23)cc1`, the growth inhibition is reported as 7.4% (inactive). In the case of `COc1ccc2nc3cc([N+](=O)[O-])ccc3c(Nc3ccc(S(=O)(=O)N=C(N)N)cc3)c2c1`, the growth inhibition is reported as 21.8% (inactive). In the case of `COC(=O)C1C(c2ccccc2)C1(C#N)C#N` (configuration not stated), the growth inhibition is reported as 2.55% (inactive). For `COc1ccc(CN)cc1`, the growth inhibition was -9.6% (inactive). In the case of `CCOc1ncc(C(O)c2ccc(C)cc2)c(OCC)n1` (configuration not stated), the growth inhibition is reported as -11.1% (inactive). With `O=C(CC(=O)CC(O)(C(F)(F)F)C(F)(F)F)CC(O)(C(F)(F)F)C(F)(F)F` the growth inhibition was 65.1% (inactive). With `Nc1ccc(C(=O)Nc2nccs2)cc1` the growth inhibition was 12.6% (inactive). With `Cc1cn(C2CC(C)N(CCO)O2)c(=O)[nH]c1=O` (configuration not stated) the growth inhibition was -1.35% (inactive). With `NC(N)=N/N=C/c1c(Cl)nc2n1CCS2` the growth inhibition was -32.2% (inactive). For `C[S+](C)CCOC(=O)C(=[N+]=[N-])c1ccc([N+](=O)[O-])cc1`, the growth inhibition was 9.8% (inactive). With `O=[N+]([O-])c1ccc(/C=C(/c2ccc([N+](=O)[O-])o2)S(=O)(=O)c2ccccc2)o1` the growth inhibition was 67.7% (inactive).

Source: PubChem BioAssay (NCI)
